In PubChem BioAssay (EPA / NIEHS):
“And” between values parts separate entries of the source, which are not always exact repeats. Equal entries are not always repeated. Results filed as inconclusive are left out. The source holds several records for some structures; these can differ, active in one and inactive in another. The source made the active and inactive calls. Rule for the calls: active = hit-call score of the fitted dose curve at least 0.9, where 1 is the maximum; inconclusive = response in the unintended direction; inactive = score below 0.9.

Columns and labels:
NCBI gene 24521 = assay: NVS_IC_rKATPCh: NovaScreen (NVS) Ion Channel Assay for rat Potassium Channel, ATP-Sensitive (KATPCh) (AID 2283319)
Experimental: NVS_IC_rKATPCh is a biochemical, single-readout assay that uses extracted gene-proteins from Rat cortical membranes in a tissue-based cell-free assay. Measurements were taken 2 hours after chemical dosing in a 48-well plate.NVS_IC_rKATPCh is one of one assay component(s) measured or calculated from the NVS_IC_rKATPCh assay. It is designed to make measurements of radioligand binding, a form of binding reporter, as detected with scintillation counting signals by Filter-based radiodetection technology.Data from the assay component NVS_IC_rKATPCh was analyzed into 1 assay endpoint. This assay endpoint, NVS_IC_rKATPCh, was analyzed in the positive analysis fitting direction relative to DMSO as the negative control and baseline of activity. Using a type of binding reporter, loss-of-signal activity can be used to understand changes in the binding as they relate to the gene Kcnj1. Furthermore, this assay endpoint can be referred to as a primary readout, because the performed assay has only produced 1 assay endpoint. To generalize the intended target to other relatable targets, this assay endpoint is annotated to the ion channel intended target family, where the subfamily is potassium channel.
Binding assays used specific radioligands (tritiated, iodinated) with non-radioactive competitive displacement ligands in agonist or antagonist protocols (as indicated) and various reference compounds and inhibitors to titrate specific binding to receptors and transporters. Most enzyme assays (CYPs, kinases, phosphatases, proteases, HDACs) used recombinant protein and specific substrates (fluorescence mostly, some colorimetric and radioactive) and inhibitors, followed by a biochemical separation of substrate and product. All assays for the biochemical HTS were initially run in duplicate at a single concentration (10 uM for CYP450 assays and 25 uM for all others). […]

[1] = biological target: Voltage-dependent N-type calcium channel subunit alpha-1B (Rattus norvegicus) (UniProt Q02294); assay: NVS_IC_rCaChN: NovaScreen (NVS) Ion Channel Assay for rat Calcium Channel, Type N (CaChN) (AID 2283317)
[2] = biological target: bovine Gamma-Aminobutyric Acid Type A Receptor BDZ, alpha 1 site (GABARa1), GABRA1 (gene 780973) (UniProt P08219); assay: NVS_LGIC_bGABARa1: NovaScreen (NVS) Ligand-Gated Ion Channel Assay for bovine Gamma-Aminobutyric Acid Type A Receptor BDZ, alpha 1 site (GABARa1) (AID 2283321)
Method in brief: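 Radioligand competition binding on bovine cortical membranes, 0.75 h, filter-based scintillation counting. Primary single concentration 25 uM in duplicate; actives rerun in concentration-response to 50 uM max. Loss of signal fitted versus DMSO.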

[3] = biological target: rat Neonicotinoid receptor (NNR), Chrna7 (gene 25302) (UniProt Q05941); assay: NVS_LGIC_rNNR_BungSens: NovaScreen (NVS) Ligand-Gated Ion Channel Assay for rat Neonicotinoid receptor (NNR) (AID 2283315)
Method in brief: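 Radioligand displacement binding on rat cortical membranes, 2.5 h incubation, filtration and scintillation counting. Loss of specific binding fitted relative to DMSO.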

[4] = biological target: rat Opioid Receptor, Non-selective Binding, Oprm1 (gene 25601) (UniProt P33535); assay: NVS_GPCR_rOpiate_NonSelective: NovaScreen (NVS) G Protein-Coupled Receptor Assay for rat Opioid Receptor, Non-selective Binding (AID 2283318)
Method in brief: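 Rat forebrain membranes, cell-free radioligand binding with filter-based scintillation counting, read 1.5 h after dosing. Primary screen in duplicate at 25 uM; actives retested in concentration series. Loss of signal versus DMSO baseline scored.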

[5] = biological target: bovine Gamma-Aminobutyric Acid Type A Receptor BDZ, alpha 5 site (GABARa5), GABRA5 (gene 523515) (UniProt Q08E50); assay: NVS_LGIC_bGABARa5: NovaScreen (NVS) Ligand-Gated Ion Channel Assay for bovine Gamma-Aminobutyric Acid Type A Receptor BDZ, alpha 5 site (GABARa5) (AID 2283323)
Method in brief: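 Radioligand competitive displacement binding on bovine hippocampal membranes, read 1 hr after dosing by filter-based scintillation counting. Primary screen at 25 uM in duplicate; actives (e.g. ≥30% inhibition) then run in concentration-response up to 50 uM.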

[6] = NVS_IC_rCaDHPRCh_L: NovaScreen (NVS) Ion Channel Assay for rat Calcium Channel, Type L, Dihydropyridine Site (CaDHPRCh_L) (AID 2283320)
Method in brief: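 Radioligand binding to dihydropyridine site on rat cortical membranes, filter-based scintillation counting, 1 h after dosing. Screened in duplicate at 25 uM; actives rerun in concentration-response up to 50 uM. Loss of signal versus DMSO baseline.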

[7] = biological target: rat Glutamate, AMPA Site (AMPA), Gria1 (gene 50592) (UniProt P19490); assay: NVS_LGIC_rAMPA: NovaScreen (NVS) Ligand-Gated Ion Channel Assay for rat Glutamate, AMPA Site (AMPA) (AID 2283324)
Experimental: NVS_LGIC_rAMPA is a biochemical, single-readout assay that uses extracted gene-proteins from Rat forebrain membranes in a tissue-based cell-free assay. Measurements were taken 1 hour after chemical dosing in a 48-well plate.NVS_LGIC_rAMPA is one of one assay component(s) measured or calculated from the NVS_LGIC_rAMPA assay. It is designed to make measurements of radioligand binding, a form of binding reporter, as detected with scintillation counting signals by Filter-based radiodetection technology.Data from the assay component NVS_LGIC_rAMPA was analyzed into 1 assay endpoint. This assay endpoint, NVS_LGIC_rAMPA, was analyzed in the positive analysis fitting direction relative to DMSO as the negative control and baseline of activity. Using a type of binding reporter, loss-of-signal activity can be used to understand changes in the binding as they relate to the gene Gria1. Furthermore, this assay endpoint can be referred to as a primary readout, because the performed assay has only produced 1 assay endpoint. To generalize the intended target to other relatable targets, this assay endpoint is annotated to the ion channel intended target family, where the subfamily is ligand-gated ion channel. […]

[8] = biological target: rat Vasopressin 1 Receptor (V1), Avpr1a (gene 25107) (UniProt P30560); assay: NVS_GPCR_rV1: NovaScreen (NVS) G Protein-Coupled Receptor Assay for rat Vasopressin 1 Receptor (V1) (AID 2283316)
Method in brief: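 Radioligand binding on rat liver membranes, 1.5 h incubation, filter-based scintillation counting. Single 25 uM screen in duplicate; chemicals meeting threshold (e.g. 30% inhibition) run in concentration-response up to 50 uM.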

[9] = biological target: Sodium channel protein type 1 subunit alpha (Rattus norvegicus) (UniProt P04774); assay: NVS_IC_rNaCh_site2: NovaScreen (NVS) Ion Channel Assay for rat Sodium Channel, Site 2 (NaCh) (AID 2283322);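 note: hit means loss of radioligand binding signal relative to DMSO so AC50 marks displacement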
Method in brief: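 Membranes: rat forebrain. Format: competitive radioligand displacement, filter separation, scintillation readout, 1 h exposure. Primary screen in duplicate at 25 uM; actives retested in concentration series.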

Chain of rat Neonicotinoid receptor (NNR), Chrna7 (gene 25302) (Q05941 whole entry, looked up): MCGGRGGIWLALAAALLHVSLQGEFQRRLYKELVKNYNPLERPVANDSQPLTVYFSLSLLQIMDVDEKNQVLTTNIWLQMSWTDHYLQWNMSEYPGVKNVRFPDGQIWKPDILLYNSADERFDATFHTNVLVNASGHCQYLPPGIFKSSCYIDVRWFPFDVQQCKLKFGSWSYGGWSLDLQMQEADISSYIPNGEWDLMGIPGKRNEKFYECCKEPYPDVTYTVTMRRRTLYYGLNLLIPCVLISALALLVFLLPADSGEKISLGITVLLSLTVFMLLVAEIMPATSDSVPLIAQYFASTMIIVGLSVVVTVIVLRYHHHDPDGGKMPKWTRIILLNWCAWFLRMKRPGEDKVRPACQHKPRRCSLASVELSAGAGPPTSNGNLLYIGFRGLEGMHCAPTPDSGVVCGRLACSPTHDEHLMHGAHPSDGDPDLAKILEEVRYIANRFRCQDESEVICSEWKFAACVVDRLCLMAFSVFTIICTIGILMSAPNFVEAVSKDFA
Chain of bovine Gamma-Aminobutyric Acid Type A Receptor BDZ, alpha 5 site (GABARa5), GABRA5 (gene 523515) (Q08E50 whole entry, looked up): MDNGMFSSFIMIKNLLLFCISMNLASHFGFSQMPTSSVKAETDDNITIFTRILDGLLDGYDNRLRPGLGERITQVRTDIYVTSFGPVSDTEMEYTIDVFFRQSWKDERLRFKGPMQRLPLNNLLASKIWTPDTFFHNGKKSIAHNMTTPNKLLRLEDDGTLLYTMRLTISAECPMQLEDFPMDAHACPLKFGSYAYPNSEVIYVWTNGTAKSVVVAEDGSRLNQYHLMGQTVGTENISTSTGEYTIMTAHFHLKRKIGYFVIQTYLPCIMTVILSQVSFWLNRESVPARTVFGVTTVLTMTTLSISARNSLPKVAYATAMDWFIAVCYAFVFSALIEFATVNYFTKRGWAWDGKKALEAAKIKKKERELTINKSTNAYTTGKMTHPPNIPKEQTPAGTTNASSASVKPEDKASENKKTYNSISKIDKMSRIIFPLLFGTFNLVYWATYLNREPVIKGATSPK
Chain of bovine Gamma-Aminobutyric Acid Type A Receptor BDZ, alpha 1 site (GABARa1), GABRA1 (gene 780973) (P08219 whole entry, looked up): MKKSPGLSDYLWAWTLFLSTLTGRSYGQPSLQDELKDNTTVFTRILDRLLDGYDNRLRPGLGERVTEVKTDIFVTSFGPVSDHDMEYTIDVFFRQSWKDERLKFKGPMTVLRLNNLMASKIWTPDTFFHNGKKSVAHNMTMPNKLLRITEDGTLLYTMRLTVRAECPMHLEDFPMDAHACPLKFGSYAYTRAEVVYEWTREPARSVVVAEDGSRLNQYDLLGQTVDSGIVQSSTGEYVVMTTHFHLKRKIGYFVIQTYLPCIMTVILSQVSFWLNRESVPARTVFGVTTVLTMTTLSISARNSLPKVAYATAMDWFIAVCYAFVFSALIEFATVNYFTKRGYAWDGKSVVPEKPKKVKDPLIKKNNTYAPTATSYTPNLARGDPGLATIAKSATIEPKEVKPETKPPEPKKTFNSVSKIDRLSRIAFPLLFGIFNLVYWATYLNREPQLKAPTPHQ
Chain of rat Opioid Receptor, Non-selective Binding, Oprm1 (gene 25601) (P33535 whole entry, looked up): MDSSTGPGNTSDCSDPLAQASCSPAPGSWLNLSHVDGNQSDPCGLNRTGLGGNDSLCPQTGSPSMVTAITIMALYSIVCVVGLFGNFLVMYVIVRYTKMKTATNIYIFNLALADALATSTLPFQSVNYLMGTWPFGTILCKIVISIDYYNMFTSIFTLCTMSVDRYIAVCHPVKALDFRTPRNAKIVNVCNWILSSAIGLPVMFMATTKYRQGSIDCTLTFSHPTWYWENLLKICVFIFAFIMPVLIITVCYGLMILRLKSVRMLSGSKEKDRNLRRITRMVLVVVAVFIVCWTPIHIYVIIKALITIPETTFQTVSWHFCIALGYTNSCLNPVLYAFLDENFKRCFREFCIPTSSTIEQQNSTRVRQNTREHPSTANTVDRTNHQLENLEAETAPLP
Chain of rat Glutamate, AMPA Site (AMPA), Gria1 (gene 50592) (P19490 whole entry, looked up): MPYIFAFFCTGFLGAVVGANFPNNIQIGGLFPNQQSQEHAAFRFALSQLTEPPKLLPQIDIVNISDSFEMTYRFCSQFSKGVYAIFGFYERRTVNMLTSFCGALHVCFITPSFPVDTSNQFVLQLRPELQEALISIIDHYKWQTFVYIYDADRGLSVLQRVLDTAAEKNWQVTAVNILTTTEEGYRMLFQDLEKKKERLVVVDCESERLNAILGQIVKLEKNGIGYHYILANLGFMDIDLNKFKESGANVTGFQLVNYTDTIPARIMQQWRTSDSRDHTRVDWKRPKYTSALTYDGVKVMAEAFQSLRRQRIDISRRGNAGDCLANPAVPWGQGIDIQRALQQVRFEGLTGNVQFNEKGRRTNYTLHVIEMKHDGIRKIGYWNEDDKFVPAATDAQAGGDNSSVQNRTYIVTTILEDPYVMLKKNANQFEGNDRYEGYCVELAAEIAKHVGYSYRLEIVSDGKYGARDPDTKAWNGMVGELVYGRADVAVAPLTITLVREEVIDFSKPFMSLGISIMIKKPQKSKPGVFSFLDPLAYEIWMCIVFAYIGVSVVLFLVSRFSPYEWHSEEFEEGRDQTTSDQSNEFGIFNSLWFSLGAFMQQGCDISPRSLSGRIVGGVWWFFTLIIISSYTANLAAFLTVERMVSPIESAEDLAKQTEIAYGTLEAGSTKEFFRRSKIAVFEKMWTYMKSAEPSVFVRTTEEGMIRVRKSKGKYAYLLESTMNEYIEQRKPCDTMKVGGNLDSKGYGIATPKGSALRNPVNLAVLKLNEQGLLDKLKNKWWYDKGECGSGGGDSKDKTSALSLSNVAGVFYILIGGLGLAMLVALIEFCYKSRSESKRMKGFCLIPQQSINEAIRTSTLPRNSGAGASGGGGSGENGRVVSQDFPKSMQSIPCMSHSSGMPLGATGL
Chain of rat Vasopressin 1 Receptor (V1), Avpr1a (gene 25107) (P30560 whole entry, looked up): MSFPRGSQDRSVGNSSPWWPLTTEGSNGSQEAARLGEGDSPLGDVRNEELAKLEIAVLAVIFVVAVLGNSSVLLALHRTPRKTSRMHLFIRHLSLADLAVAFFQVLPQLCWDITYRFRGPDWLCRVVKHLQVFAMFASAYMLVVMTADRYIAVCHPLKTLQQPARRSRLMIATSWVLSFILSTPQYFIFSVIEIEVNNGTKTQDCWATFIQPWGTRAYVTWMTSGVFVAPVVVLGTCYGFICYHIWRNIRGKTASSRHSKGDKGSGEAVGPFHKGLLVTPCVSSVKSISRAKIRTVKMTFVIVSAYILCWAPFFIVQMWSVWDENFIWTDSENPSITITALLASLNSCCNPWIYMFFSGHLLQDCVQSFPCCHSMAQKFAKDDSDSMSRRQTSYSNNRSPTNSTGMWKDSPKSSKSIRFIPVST

Compound: COC(=O)C(C)Oc1ccc(Oc2ccc(Cl)cc2Cl)cc1 (stereo unspecified)
- outcome (NCBI gene 24521): inactive

Compound: CCNc1nc(Cl)nc(NCC)n1
- outcome [1]: inactive

Compound: COc1nc(C)nc(NC(=O)NS(=O)(=O)c2ccccc2Cl)n1
- outcome [2]: inactive

Compound: CCCCNC(=O)OCC#CI
- AC50 (NCBI gene 24521): 9.23 µM (active) and 12.3 µM (active)

Compound: CNC(=O)ON=CC(C)(C)SC
- outcome [3]: inactive

Compound: CCOP(=S)(OCC)SCn1c(=O)oc2cc(Cl)ccc21
- outcome [3]: inactive

Compound: CCOC(=O)C(Cl)Cc1cc(-n2nc(C)n(C(F)F)c2=O)c(F)cc1Cl (stereo unspecified)
- outcome [2]: inactive

Compound: CCCCOC(=O)c1ccccc1C(=O)OCCCC
- outcome [1]: inactive
- outcome [4]: inactive
- AC50 [5]: 32.5 µM (active) and 19.3 µM (active)

Compound: COc1ccc(C(c2ccc(OC)cc2)C(Cl)(Cl)Cl)cc1
- outcome [4]: inactive
- outcome [6]: inactive
- outcome [5]: inactive
- outcome [7]: inactive

Compound: Cc1ccc(-c2c(Cl)nc(C#N)n2S(=O)(=O)N(C)C)cc1
- AC50 [3]: 8.72 µM (active)

Compound: CS/C(C)=N/OC(=O)N(C)SN(C)C(=O)O/N=C(\C)SC
- outcome [4]: inactive

Compound: N#CC(CCc1ccc(Cl)cc1)(Cn1cncn1)c1ccccc1 (stereo unspecified)
- outcome [3]: inactive
- outcome [5]: inactive

Compound: CO/C=C(/C(=O)OC)c1ccccc1Oc1cc(Oc2ccccc2C#N)ncn1
- AC50 [8]: 26.4 µM (active)
- AC50 [4]: 6.66 µM (active)
- outcome [4]: inactive

Compound: O=C(Nc1ccccc1)Nc1ccnc(Cl)c1
- AC50 [4]: 32.3 µM (active)

Compound: C#CCOS(=O)OC1CCCCC1Oc1ccc(C(C)(C)C)cc1 (stereo unspecified)
- outcome [4]: inactive
- AC50 [6]: 37.4 µM (active)

Compound: Oc1ccccc1-c1ccccc1
- outcome [9]: inactive

Compound: COC(=O)c1ccccc1C(=O)OC
- outcome (NCBI gene 24521): inactive

Compound: OC(c1ccc(Cl)cc1)(c1cncnc1)c1ccccc1Cl (stereo unspecified)
- AC50 [6]: 19 µM (active)
- AC50 [9]: 5.79 µM (active)

Compound: CCCC1COC(Cn2cncn2)(c2ccc(Cl)cc2Cl)O1 (stereo unspecified)
- AC50 [4]: 10.1 µM (active)
- AC50 [9]: 25 µM (active)

Compound: CNC(=S)S
- outcome [7]: inactive
